Consider 40 molecules from PubChem BioAssay.

A number with no mark means an inactive call. Activity calls are given as the source filed them.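 How the source made its calls, unless noted: active means inhibition above 50%; inactive means the rest.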

One test in a line: antimalarial activity against Dd2 strain (AID 2302;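 active means growth inhibition above 50% at the single 2 µM test dose, taken to imply half-maximal potency below 2 µM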;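 further: 0% = DMSO untreated growth and 100% = chloroquine plus artemisinin killed control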). The conditions noted are these: P. falciparum Dd2 in RBCs, LDH growth readout, 72 h; at 2 µM; hits give high values.
As for `CC(=O)Nc1cc(C(=O)Nc2cccc(-c3cccc(-c4nc5c(C)cccc5[nH]4)c3)c2)ccc1C`, the growth inhibition was 62% (active).

Regarding `Nc1cc(-c2ccc(-c3cccs3)s2)nc2ccccc12`, the growth inhibition is 50% (active). Take `COc1cc2c(cc1S(=O)(=O)c1ccc(NC(=O)Nc3ccc(F)cc3)cc1)CCN(C)CC2`: the growth inhibition is 55% (active).

The nature of a further test: HepG2 cytotoxicity, primary screen, cytotoxicity control for P. falciparum antimalarial project, cell-based, ATP luminescence (AID 2303).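 Further: 0% = DMSO wells and 100% = digitonin-killed cells.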 The conditions noted are these: HepG2 viability, 24-48 h, at 10 µM, hits give high values.
A word on the inhibition: it is the relative decrease from the control value, in per cent. In the case of `OCCCCCCNc1ccnc2[nH]c3ccc(I)cc3c12`, the inhibition is 27%. In the case of `COc1cccc2cc(C(=O)N[C@@H](CC(C)C)C(=O)N[C@H](/C=N/N3C(=O)CN(Cc4ccccc4)C3=O)CCc3ccccc3)oc12`, the inhibition is 14%. Same read-out and setting: with `O=C(Cn1c2ccccc2c(=O)c2ccc(Cl)cc21)Nc1ccc(C(F)(F)F)cc1` the figure was 30%. As to `CCc1cc([C@H]2O[C@@H](n3cnc4c(NCC(c5ccccc5)c5ccccc5)nc(NCCNc5ccccn5)nc43)[C@H](O)[C@@H]2O)on1`, the inhibition was 14%.

For the molecule `O=S(=O)(NCCN1CCCC1)c1ccc(-c2cccc(CNC3Cc4ccccc4C3)c2)cc1F`, the inhibition was 41%. Take `O=C(Cn1c(=O)oc2ccccc21)N1CCC(n2c(=O)n(CCCN3CCOCC3)c3ccccc32)CC1`: the inhibition is 11%. As to `Cc1cccc(NC(=O)c2cnc(N3CCN(c4ccncc4)CC3)c(Cl)c2)c1`, the inhibition is 36%. With `COc1ccc2nc(C)cc(NN=Cc3ccccc3)c2c1`, the inhibition was 4%. As to `CN(C)S(=O)(=O)c1ccc(Nc2nc(NCCC3C=NC=N3)nc3cc[nH]c(=O)c23)cc1` (stereo not drawn), the inhibition was 8%. Regarding `O=C(/C=C/c1ccc(C(F)(F)F)cc1)NCCCCCN1CCN(C(=O)Nc2ccc(Cl)cc2)CC1`, the inhibition was 37%. Take `Cc1cc(N[C@@H](Cc2ccccc2)C(=O)NCc2cccc(F)c2)nc(NCCOc2ccccc2)n1`: the inhibition is 0%. Regarding `Cc1cc(C)c(O)c(-c2cc(C(=O)Nc3ccc(S(=O)(=O)N4CC(C)OC(C)C4)cc3)[nH]n2)c1` (stereo not drawn), the inhibition is 31%.

As to `Oc1ccc(Nc2nc(NCC3CCCO3)c3ccccc3n2)cc1` (stereo not drawn), the inhibition is 7%. As for `CCOC(=O)c1cn(CC)c2cc(O[C@H]3CCN(C(=O)OC(C)(C)C)C3)ccc2c1=O`, the inhibition was 9%. For the molecule `OC(COc1ccccc1-c1nc2ccccc2o1)CN1CCCN(CCc2ccccc2)CC1` (stereo not drawn), the inhibition was 39%. Take `CCC(C)NS(=O)(=O)c1ccc2nc(Nc3ccc(C)cc3)n([C@H](C)C(C)(C)C)c2c1` (stereo partly drawn): the inhibition is 2%. As to `CC(C)CNC(=O)c1cncc(-c2cccc(CNC3Cc4ccccc4C3)c2)c1`, the inhibition is 4%.

In the case of `COc1ccc2nccc([C@@H](O)CN3CCC(NC(=O)c4ccc(Oc5ccccc5)cc4)CC3)c2c1`, the inhibition is 39%. On the same count and under the same terms, the same measure for `CC(C)c1ccc(CN2CCC(CNC(=O)c3cc(-c4cccc(F)c4)cs3)C2)cc1` (stereo not drawn): 59% (active); for `COc1ccc2[nH]c(C(=O)Nc3ccc4nc(-c5ccccc5)[nH]c4c3)cc2c1`: 51% (active). For `Cc1cc(NC(c2ccc(Cl)cc2)c2ccc3cccnc3c2O)no1` (stereo not drawn), the inhibition is 50% (active). With `Clc1ccc(CNC2CCN(CC3CCCCC3)CC2)cc1`, the inhibition was 12%. Consider `CS(=O)(=O)c1cccc2sc(N3CCN(C(=O)c4ccc([N+](=O)[O-])o4)CC3)nc12`, for which the inhibition was -26%.

`CCOC(=O)c1ccc(NC(=O)N(Cc2ccc(-c3cccc(CN4CCNCC4)c3)cc2)C2CCN(Cc3ccccc3)CC2)cc1`: the inhibition is 19%. As for `CCCCOc1ccc(N2C(N)=NC(N)=NC2(C)C)cc1`, the inhibition is 16%. Turning to `O=C(/C=C/c1ccc(Cl)c(Cl)c1)NCCCCCCN1CCN(C(=O)Nc2ccc(Cl)c(C(F)(F)F)c2)CC1`, the inhibition is 47%. For the molecule `CCCCNC(=O)C(C)NC(=O)c1ccc(O)c(-c2ccc(Cl)c(Cl)c2)c1` (stereo not drawn), the inhibition is -5%. Consider `N#Cc1ccc2c(c1)CCN(CCC1CCC(NC(=O)c3cc4cccc([N+](=O)[O-])c4[nH]3)CC1)C2` (stereo not drawn), for which the inhibition was -4%. As for `Cc1cccc(-c2nn(-c3ccccc3)c3[nH]c(=O)c(CNC4CCCC4)cc23)c1`, the inhibition was 18%. For `Cc1cc(NN=Cc2cccc(Cl)c2)c2ccccc2n1`, the inhibition was 22%. Same read-out and setting: with `COc1cc2c(c(Cl)c1OC)CCN(Cc1ccccc1)CC2c1ccc(NC(=O)C(F)(F)F)cc1` (stereo not drawn) the figure was 0%; with `COc1ccc2nccc([C@@H](O)CN3CCC(NC(=O)C(c4ccsc4)N4CCN(c5ccccc5OC)CC4)CC3)c2c1` (stereo partly drawn), 11%. Same read-out and setting: with `CN(C)CCCOc1cc(NC(=O)Nc2ccc(-c3ccncc3)c3ccccc23)ccc1I` the figure was 46%; with `O=C(/C=C/c1ccc(Cl)c(Cl)c1)NC1CCN(Cc2cccc(O)c2)CC1`, -3%; with `COc1ccc2ncc(Cl)c(CCN3CC[C@@H](CNCc4cc5c(cn4)OCS5)C3)c2n1`, 22%.

Take `NC1=NC(c2ccccc2)(c2ccccn2)C(=O)N1CCCc1ccccc1` (stereo not drawn): the inhibition was -1%.

Regarding `COc1ccc(-c2cccc(CNCc3ccc(F)cc3)c2)cc1S(=O)(=O)NCCN1CCCC1`, the inhibition is 20%. For `CC(=O)Nc1cc(C(=O)Nc2cccc(-c3cccc(-c4nc5c(C)cccc5[nH]4)c3)c2)ccc1C`, the inhibition is 25%. On to `Nc1cc(-c2ccc(-c3cccs3)s2)nc2ccccc12`, for which the inhibition is 32%. The same measure, in the same setting: with `COc1cc2c(cc1S(=O)(=O)c1ccc(NC(=O)Nc3ccc(F)cc3)cc1)CCN(C)CC2` the figure was -1%.
